Results taken from PubChem BioAssay (Tox21).
Records with an inconclusive call do not appear. The source made the active and inactive calls. Unless noted, calls follow the shape of the dose curve; as a rule, active = well fitted curve in the direction sought with a large enough effect in the repeat runs; inconclusive = weak or mixed curves; inactive = no such curve, though single readings can be large; an effect the other way counts as inactive or inconclusive.

Experiments:
[1] = qHTS assay to identify small molecule agonists of H2AX (AID 1224845; active = well fitted activation curve with a large enough effect in the signal ratio in the repeat runs, not every such curve was filed as active; the % refers to the signal ratio; also: potency is read from the fitted curve at half-maximal effect)
In short: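 Wild-type CHO-K1 cells, plated overnight, exposed 3hr at 37C to 15 concentrations (0.76% DMSO final). Lysed, then HTRF anti-pH2AX (S139) cryptate and anti-H2AX-d2 antibodies, 24 hr room temperature; 665/620 nm emission read.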

[2] = qHTS assay to identify small molecule agonists of the hypoxia (HIF-1) signaling pathway (AID 1224846; active = well fitted activation curve with a large enough effect in the signal ratio in the repeat runs, not every such curve was filed as active; the % refers to the signal ratio)
In short: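 Agonist mode reporter screen. ME-180 cells stably expressing bla under HRE control received test compounds in DMSO for 17 hrs (37C, 5% CO2), and beta-lactamase activity was then detected with the CCF4-AM FRET substrate.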

[3] = qHTS assay to identify small molecule agonists of H2AX - cell viability counter screen (AID 1224847; calls by dose curve; also: nearly all actives have a fitted effect of over 30% in size; also: potency is read from the fitted curve at half-maximal effect; as to activity change, negative = cytotoxicity: top concentration of the series differs between compounds)
In short: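 Counter-screen for viability: CellTiter-Glo ATP luminescence read after 3 h compound treatment (15-point titration, 0.76% DMSO final) of CHO-K1 cells at 37C, with 30 min room-temperature reagent incubation.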

[4] = qHTS RealTime-Glo MT Cell Viability Assay in HEK293 cells - 32 hour (AID 1224868); also: nearly all actives have a fitted effect of over 50% in size; also: potency is read from the fitted curve at half-maximal effect; as to activity change, negative = cytotoxic: top concentration of the series differs between compounds
In short: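 Quantitative high-throughput screen of the Tox21 10K library in HEK293: cells and RealTime-Glo reagents plated together, compound added at 5 h, luminescence monitored through 40 h at 37 C.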

[5] = A CellTox Green Cytotoxicity Assay to monitor cytotoxicity in HEK293 cells - 0 hour (AID 1224869); also: nearly all actives have a fitted effect of over 50% in size
In short: (§1)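 Dead-cell fluorescence measured kinetically: asymmetric cyanine dye, HEK293, 600 cells/well, 5 h settle, 23 nL cpd/DMSO, 37 C, reads 0–40 h every 8 h.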

[6] = A CellTox Green Cytotoxicity Assay to monitor cytotoxicity in HEK293 cells - 40 hour (AID 1224871); also: nearly all actives have a fitted effect of over 45% in size; also: potency is read from the fitted curve at half-maximal effect
In short: as §1

[7] = qHTS RealTime-Glo MT Cell Viability Assay in HepG2 cells - 24 hour (AID 1224867); also: nearly all actives have a fitted effect of over 50% in size
In short: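 Compound treatment began 5 h after plating HepG2 cells (600/well) with NanoLuc luciferase and prosubstrate. Plates stayed at 37 C for 40 h; luminescence was captured at six time points, 0 h through 40 h.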

[8] = qHTS RealTime-Glo MT Cell Viability Assay in HepG2 cells - 40 hour (AID 1224870); also: nearly all actives have a fitted effect of over 50% in size
In short: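 HepG2 cells (600/well) mixed with RealTime-Glo MT reagent, settled 5 h at 37 C/5% CO2 before compound addition. Nonlytic NanoLuc luminescence from viable-cell prosubstrate reduction read repeatedly during 40 h treatment at 37 C.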

[9] = qHTS assay to identify small molecule antagonists of the estrogen related receptor (ERR) signaling pathway from Tox21 library (AID 1224848); also: nearly all actives have a fitted effect of over 50% in size; also: potency is read from the fitted curve at half-maximal effect
In short: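 Compounds dissolved in DMSO are pin-transferred onto ERR reporter cells (2,000 per well) that have settled for 6 h at 37 C. Plates then incubate 18 h at 37 C before ONE-Glo luciferase reagent and a luminescence read 30 min later.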

[10] = qHTS assay to identify small molecule agonists of the estrogen related receptor (ERR) signaling pathway from Tox21 library (AID 1224849; calls by dose curve; also: nearly all actives have a fitted effect of over 15% in size); details: ERR reporter cell line, ONE-Glo luciferase, 18 h; at 92.4 µM (top of the series) unless noted
In short: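 Quantitative HTS in agonist format: NTP ERR cell line, compounds transferred in DMSO after 6 h plating, 18 h incubation at 37 C, ONE-Glo luminescence endpoint.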
% is scaled to controls: 0 for no effect and ±100 for the full control effect.

CCC(=O)OC/C=C/c1ccccc1
inactive: Potency [1] | outcome [2] | Potency [3] | Potency [4] | Potency [5] | Potency [6]

CC(=O)OCC(=O)[C@@]12OC(C)(C)O[C@@H]1C[C@H]1[C@@H]3C[C@H](F)C4=CC(=O)C=C[C@]4(C)[C@@]3(F)[C@@H](O)C[C@@]12C
active: Potency [6] 26.8 µM
inactive: Potency [1] | outcome [2] | Potency [3] | Potency [7] | Potency [5] | Potency [8]

CC[C@@H]([C@H](C)O)n1ncn(-c2ccc(N3CCN(c4ccc(OC[C@@H]5CO[C@@](Cn6cncn6)(c6ccc(F)cc6F)C5)cc4)CC3)cc2)c1=O
inactive: Potency [1] | outcome [2] | Potency [5] | Potency [6]
active: Potency [3] 19.6 µM | Potency [4] 3.01 µM

CC(=O)N(c1onc(C)c1C)S(=O)(=O)c1ccc(N)cc1
inactive: Potency [1] | outcome [2] | Potency [3] | Potency [7] | Potency [4] | Potency [5] | Potency [6]

Cc1ccc(S(=O)(=O)NC2CCCCC2)cc1
inactive: Potency [1] | outcome [2] | activity change, positive = activation [10] -34.7% | Potency [7] | Potency [5] | Potency [8] | Potency [6]
active: Potency [9] 27.1 µM

Cc1ccc(/C=N/n2c(-c3ccccc3)csc2=S)cc1
inactive: Potency [1] | outcome [2] | Potency [9] | activity change, positive = activation [10] 4.75% [at 42.5 µM] | Potency [7] | Potency [5]

Fc1c(F)c(F)c(Br)c(F)c1F
inactive: Potency [1] | outcome [2] | Potency [3] | Potency [4] | Potency [5] | Potency [8] | Potency [6]

COc1ccc(C(=O)c2cccc(O)c2)c(OC)c1
inactive: Potency [1] | outcome [2] | Potency [3] | Potency [7] | Potency [4] | Potency [5] | Potency [6]

Nc1c(I)cc(I)c(C(=O)N(CCC(=O)O)c2ccccc2)c1I
inactive: Potency [1] | outcome [2] | Potency [3] | Potency [7] | Potency [4] | Potency [5] | Potency [8] | Potency [6]

CCOC(=O)OCC
inactive: Potency [1] | outcome [2] | Potency [3] | Potency [4] | Potency [5] | Potency [6]

Nc1nc(Cl)nc2c1ncn2[C@@H]1O[C@H](CO)[C@@H](O)[C@@H]1F
active: Potency [1] 1.56 µM
inactive: outcome [2] | Potency [3] | Potency [7] | Potency [5] | Potency [8]

Cc1cc(OI)c(C(C)C)cc1-c1cc(C(C)C)c(OI)cc1C
inactive: Potency [1] | outcome [2] | Potency [3] | Potency [7] | Potency [5] | Potency [8]

CCCOC(=O)c1ccc(C(=O)OCCC)nc1
inactive: Potency [1] | outcome [2] | Potency [3] | Potency [7] | Potency [4] | Potency [5] | Potency [6]

O=C(O)c1snc(Cl)c1Cl
inactive: Potency [1] | outcome [2] | Potency [3] | Potency [7] | Potency [5] | Potency [8] | Potency [6]

CC(N)CN (stereo not drawn)
inactive: Potency [1] | outcome [2] | Potency [3] | Potency [7] | Potency [5] | Potency [8]

CC(C)=CC=O
inactive: Potency [1] | outcome [2] | Potency [3] | Potency [7] | Potency [4] | Potency [5] | Potency [8] | Potency [6]

C/C=C/C=C/CCCCCCCO
inactive: Potency [1] | outcome [2] | Potency [3] | Potency [4] | Potency [5]

CCCCOC(=O)CCS
inactive: Potency [1] | outcome [2] | Potency [3] | Potency [7] | Potency [4] | Potency [5] | Potency [6]

CN1CCN(c2c(F)cc3c(=O)c(C(=O)O)cn4c3c2OCN4C)CC1
inactive: activation (H2AX phosphorylation) [1] -2.48% [at 31.6 µM] | activation [2] -0.337% [at 15.8 µM] | activity change, negative = cytotoxicity [3] 0.372% [at 31.6 µM] | activity change, negative = cytotoxicity [7] 3.52% [at 15.8 µM] | cytotoxicity [5] -13.4% [at 15.8 µM] | activity change, negative = cytotoxic [8] -3.22% [at 15.8 µM] | cytotoxicity increase [6] -7.47% [at 15.8 µM]

COCc1c(C(C)C)nc(C(C)C)c(/C=C/[C@@H](O)C[C@@H](O)CC(=O)O)c1-c1ccc(F)cc1
inactive: Potency [1] | outcome [2] | Potency [3] | Potency [5] | Potency [6]

CCOc1cc(N)c(Cl)cc1C(=O)NCC1CN(Cc2ccc(F)cc2)CCO1 (stereo not drawn)
active: Potency [4] 16.9 µM
inactive: Potency [1] | outcome [2] | Potency [3] | Potency [5] | Potency [8] | Potency [6]

COCC(O)CO (stereo not drawn)
inactive: Potency [1] | outcome [2] | Potency [3] | Potency [4] | Potency [5]

CC(=O)Oc1ccc(C(=C2CCCCC2)c2ccc(OC(C)=O)cc2)cc1
inactive: Potency [1] | outcome [2] | Potency [3] | Potency [7] | Potency [5] | Potency [8] | Potency [6]

CC(=O)Nc1ccc(N)cc1
inactive: Potency [1] | outcome [2] | Potency [3] | Potency [7] | Potency [5] | Potency [8] | Potency [6]

Cc1oc(C)c(C(=O)Nc2ccccc2)c1C
inactive: Potency [1] | outcome [2] | activity change, positive = activation [10] -47.2% | Potency [7] | Potency [5] | Potency [8] | Potency [6]
active: Potency [9] 17.2 µM | Potency [4] 24.5 µM

CCOC(=O)c1ccccc1C
inactive: Potency [1] | Potency [3] | Potency [7] | Potency [5] | Potency [8] | Potency [6]
